The values that follow come from PubChem BioAssay (Tox21).

Experiment [1] is described as follows: qHTS RealTime-Glo MT Cell Viability Assay in HEK293 cells - 0 hour (AID 1224880). For activity change, negative = cytotoxicity: top concentration of the series differs between compounds. Note: nearly all actives have a fitted effect of over 45% in size. Note: potency is the fitted concentration of half-maximal effect. The gist of the method: (§1)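 Kinetic, non-lysing viability readout. Seed HEK293 (600/well) with reagent, incubate 5 h at 37 C/5% CO2, pin 23 nL compound in DMSO, incubate at 37 C, read luminescence at 0, 8, 16, 24, 32, 40 h.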
Experiment [2] in a line: A CellTox Green Cytotoxicity Assay to monitor cytotoxicity in HEK293 cells - 32 hour (AID 1224881). Note: nearly all actives have a fitted effect of over 40% in size. Note: potency is the fitted concentration of half-maximal effect. The gist of the method:
(§2)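 Real-time, in one plate: 600 HEK293 cells/well with dead-cell DNA dye, pinned compound after 5 h, 37 C incubation over 40 h; viable cells give no appreciable fluorescence.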

Experiment [3] is described as follows: A CellTox Green Cytotoxicity Assay to monitor cytotoxicity in HepG2 cells - 32 hour (AID 1224883). Note: nearly all actives have a fitted effect of over 50% in size. Note: potency is the fitted concentration of half-maximal effect. The gist of the method: (§3)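 Cytotoxicity was tracked as dead-cell DNA fluorescence in HepG2 cells treated with test compounds at 37 C; each time-point value comes from one kinetic series spanning 0, 8, 16, 24, 32 and 40 h.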
Experiment [4] in a line: A CellTox Green Cytotoxicity Assay to monitor cytotoxicity in HEK293 cells - 8 hour (AID 1224884). Note: nearly all actives have a fitted effect of over 35% in size. Note: potency is the fitted concentration of half-maximal effect. The gist of the method: as §2
The nature of experiment [5]: qHTS RealTime-Glo MT Cell Viability Assay in HepG2 cells - 16 hour (AID 1224885). Note: nearly all actives have a fitted effect of over 50% in size. Note: potency is the fitted concentration of half-maximal effect. The gist of the method: (§4)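 HepG2 cells (600/well) were dispensed with RealTime-Glo reagents, incubated 5 h at 37 °C, then treated with compounds in DMSO for up to 40 h. Nonlytic NanoLuc luminescence reflecting viable cells was read at each stated time point.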
(Quantitative high-throughput screening tests each substance at several concentrations.)

The nature of experiment [6]: qHTS RealTime-Glo MT Cell Viability Assay in HEK293 cells - 24 hour (AID 1224886). For activity change, negative = cytotoxicity: top concentration of the series differs between compounds. Note: nearly all actives have a fitted effect of over 50% in size. Note: potency is the fitted concentration of half-maximal effect. Summed up: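 HEK293 cells seeded with NanoLuc/prosubstrate reagent, rested 5 h at 37 C, then dosed and kept at 37 C up to 40 h. Nonlytic real-time luminescence from viable cells read at 0, 8, 16, 24, 32 and 40 h.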
A short description of experiment [7]: qHTS RealTime-Glo MT Cell Viability Assay in HEK293 cells - 8 hour (AID 1224887). For activity change, negative = cytotoxicity: top concentration of the series differs between compounds. Note: nearly all actives have a fitted effect of over 50% in size. Note: potency is the fitted concentration of half-maximal effect. Summed up: as §1
A short description of experiment [8]: qHTS RealTime-Glo MT Cell Viability Assay in HepG2 cells - 0 hour (AID 1224889). Note: nearly all actives have a fitted effect of over 50% in size. The gist of the method: as §4
The nature of experiment [9]: A CellTox Green Cytotoxicity Assay to monitor cytotoxicity in HepG2 cells - 0 hour (AID 1224882). Note: nearly all actives have a fitted effect of over 35% in size. Summed up: as §3
Experiment [10] in a line: A CellTox Green Cytotoxicity Assay to monitor cytotoxicity in HEK293 cells - 16 hour (AID 1224888). Note: nearly all actives have a fitted effect of over 35% in size. Note: potency is the fitted concentration of half-maximal effect. Summed up:
as §2

Values without a mark were called inactive. Records with an inconclusive call do not appear. Calls of active or inactive are those of the source. Calls come from the whole dose curve; as a rule, active = well fitted curve in the direction sought with a large enough effect in the repeat runs; inconclusive = weak or mixed curves; inactive = no such curve, though single readings can be large; an effect the other way counts as inactive or inconclusive.
% is set by controls: 0 for no effect and ±100 for the full control effect.

Consider `Cc1cnc(C)c(C)n1`, for which the Potency result in experiment [1], in [2], in experiment [3], in experiment [5], in [6] and in experiment [7] was “inactive” in each case. The Potency result in [8] was “inactive”. In addition, the Potency in experiment [4] is 51.3 µM (active).

As for `C[C@@H]1C[C@H]2[C@@H]3CCC4=CC(=O)C=C[C@]4(C)[C@@]3(F)[C@@H](O)C[C@]2(C)[C@H]1C(=O)CO`, the Potency result in [1], in experiment [2], in experiment [9], in experiment [4], in experiment [5] and in [6] was “inactive” each time. Besides, in [10], the Potency result is “inactive”.

With `COC(=O)Nc1nc2ccc(C(=O)c3cccs3)cc2[nH]1`, the Potency result in [1], in experiment [2], in [9], in experiment [4], in [5] and in experiment [10] was “inactive” throughout. In addition, the Potency result in experiment [8] is “inactive”.

In the case of `COc1ccc(CCC(=O)c2c(O)cc(O[C@@H]3O[C@H](CO)[C@@H](O)[C@H](O)[C@H]3O[C@@H]3O[C@@H](C)[C@H](O)[C@@H](O)[C@H]3O)cc2O)cc1O`, the Potency entry in experiment [1], in experiment [2], in experiment [3], in [4], in experiment [5] and in experiment [6] was “inactive” in each case. Besides, the Potency entry in experiment [10] and in experiment [8] was “inactive” in each case.

For the molecule `Cc1ccc(/C=N/n2c(-c3ccccc3)csc2=S)cc1`, the Potency entry in experiment [1], in experiment [2], in experiment [3], in [4], in [5] and in [6] was “inactive” throughout. The Potency result in experiment [7] and in experiment [8] was “inactive” each time.

On to `OCCSc1ccccc1`, for which the Potency entry in [1], in experiment [2], in [9], in [4], in experiment [5] and in experiment [6] was “inactive” in each case. Also, the Potency result in [10] and in experiment [8] was “inactive” throughout.

With `[O]=[Bi]`, the activity change, negative = cytotoxicity in experiment [1] is 1.4% [at 6.97 µM]; in experiment [6], 5.04% [at 6.97 µM]; in experiment [7] it was 1.28% [at 6.97 µM]; in experiment [8], 1.28% [at 6.97 µM]. Also, the cytotoxicity increase in [2] is -0.855% [at 6.97 µM]; in experiment [3] it was -9.49% [at 6.97 µM]; in experiment [4] it was -5.25% [at 6.97 µM]. For the same molecule, the activity change, negative = cytotoxic in experiment [5] is 1.05% [at 6.97 µM]. Moreover, the activity change in experiment [10] is -2.4% [at 6.97 µM, stronger effect = higher value].

Regarding `CC(CCO)CCc1ccccc1` (centres undefined), the Potency entry in [1], in experiment [2], in [3], in [4], in [5] and in [6] was “inactive” throughout. Moreover, the Potency result in [7], in experiment [10] and in experiment [8] was “inactive” throughout.

Take `CCCCC/C(=C\c1ccccc1)CO`: the Potency result in [1], in experiment [3], in experiment [5], in experiment [6] and in experiment [8] was “inactive” each time. The figures for the Potency in experiment [2] and in experiment [10] were 43.1 µM (active) and 48.4 µM (active), respectively.

As for `COc1ccc(C(=O)c2cccc(O)c2)c(OC)c1`, the Potency result in experiment [1], in experiment [2], in experiment [3], in experiment [4], in experiment [5] and in [6] was “inactive” each time. Also, the Potency result in [10] and in experiment [8] was “inactive” throughout.

As to `COc1cc2[nH]c(=O)[nH]c(=O)c2cc1OC`, the Potency result in [1], in experiment [2], in experiment [3], in [4], in experiment [5] and in experiment [6] was “inactive” each time. Also, the Potency result in experiment [7], in experiment [10] and in [8] was “inactive” in each case.

As to `CC[C@H](NC(=O)c1cc(F)ccc1NS(=O)(=O)c1cccc2cccnc12)c1ccccc1`, the Potency is 23.2 µM (active) in [1] and 46.3 µM (active) in [5]. In addition, the Potency entry in experiment [2], in experiment [3], in experiment [4], in [6], in experiment [7] and in [10] was “inactive” throughout.

Turning to `Nc1c(I)cc(I)c(C(=O)N(CCC(=O)O)c2ccccc2)c1I`, the Potency result in experiment [1], in [2], in experiment [3], in experiment [4], in [5] and in experiment [6] was “inactive” each time. Also, the Potency entry in experiment [7], in experiment [10] and in experiment [8] was “inactive” throughout.

`CCC(=O)Oc1ccc(/C(CC)=C(\CC)c2ccc(OC(=O)CC)cc2)cc1`: the Potency entry in experiment [1], in [2], in experiment [9], in experiment [4], in experiment [5] and in [10] was “inactive” throughout. Further, the Potency entry in [8] is “inactive”. Further, in experiment [6], the Potency was 21.9 µM (active).

In the case of `CCOCCn1c(C2CCN(CCc3ccc(C(C)(C)C(=O)O)cc3)CC2)nc2ccccc21`, the Potency entry in experiment [1], in experiment [2], in [4], in experiment [5], in experiment [6] and in experiment [7] was “inactive” throughout. Further, the Potency result in experiment [10] and in [8] was “inactive” in each case.

In the case of `O=C1OCCN1/N=C/c1ccc([N+](=O)[O-])o1`, the Potency result in experiment [1], in experiment [2], in [4], in [5], in experiment [6] and in experiment [7] was “inactive” throughout. Moreover, the Potency result in experiment [10] is “inactive”.

For `CNC(=S)NC`, the Potency result in experiment [1], in experiment [2], in experiment [4], in experiment [5], in [6] and in experiment [7] was “inactive” in each case. In addition, the Potency entry in experiment [10] and in [8] was “inactive” each time.

Consider `CCc1c2c(nc3ccc(OC(=O)N4CCC(N5CCCCC5)CC4)cc13)-c1cc3c(c(=O)n1C2)COC(=O)[C@]3(O)CC`, for which the Potency entry in [1], in experiment [2], in [9], in experiment [4], in experiment [5] and in experiment [7] was “inactive” each time. Also, the Potency result in experiment [10] and in experiment [8] was “inactive” throughout. The Potency in [6] is 2.68 µM (active).

As for `CC(CCc1ccc2c(c1)OCO2)NN` (centres undefined), the Potency entry in experiment [1], in experiment [2], in [3], in experiment [4], in experiment [5] and in experiment [6] was “inactive” each time. The Potency result in experiment [10] is “inactive”.

Consider `O=C(CCCN1CCN(c2ccc(F)cc2)CC1)NC1c2ccccc2CSc2ccccc21` (centres undefined), for which the Potency entry in [1], in experiment [2], in [4], in experiment [10] and in [8] was “inactive” throughout. Moreover, the values for the Potency in experiment [3], in experiment [6] and in experiment [7] were 23.9 µM (active), 16.9 µM (active) and 19 µM (active), respectively.

Turning to `Cc1cc(O)c2c(O)c3c(O)cccc3cc2c1`, the Potency entry in experiment [1], in [2], in [3], in experiment [4], in experiment [5] and in [6] was “inactive” each time. The Potency result in [10] and in experiment [8] was “inactive” throughout.

As to `CC1(C)O[C@@H]2C[C@H]3[C@@H]4CCC5=CC(=O)C=C[C@]5(C)[C@H]4[C@@H](O)C[C@]3(C)[C@]2(C(=O)CO)O1`, the Potency result in experiment [1], in experiment [2], in experiment [3], in experiment [4], in experiment [5] and in experiment [6] was “inactive” each time. Besides, the Potency entry in [7] and in experiment [10] was “inactive” each time.

Turning to `CCCCCCOC(=O)C(C)C`, the Potency entry in experiment [1], in [2], in [9], in [4], in experiment [5] and in experiment [6] was “inactive” throughout. The Potency result in experiment [7], in experiment [10] and in [8] was “inactive” throughout.

As to `CCCCOC(=O)CCS`, the Potency entry in experiment [1], in experiment [2], in [3], in experiment [4], in experiment [5] and in [6] was “inactive” in each case. Further, the Potency result in experiment [7], in experiment [10] and in experiment [8] was “inactive” each time.
